In the library only some 17% were active in any assay of this set; here they are far more common.
TDP1 cell noCPT: qHTS for Inhibitors of human tyrosyl-DNA phosphodiesterase 1 (TDP1): qHTS in cells in absence of CPT | DT40 Tdp1-/- hTDP1 cells, no CPT, ATP luminescence, 48 h | Potency, µM (highest dose often 46.2 µM), inactives show at the highest dose activity change, negative = growth inhibition, usual class: inhibitors | 420,000 tested, 15% active | AID 686978, 2013; note: % is set by controls: 0 for no effect and ±100 for the full control effect; nearly all actives have a fitted effect of over 55% in size
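Compound effects on proliferation are scored in DT40 Tdp1-/-;hTDP1 cells in the absence of CPT. ATP levels (CellTiter-Glo luminescence) are recorded after a ≥48 hr, 37 °C incubation.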
TDP1 cell CPT: growth inhibition of DT40 Tdp1-/-;hTDP1 cells with camptothecin (screen for TDP1 inhibitors). 420,000 tested, 12% active. chicken DT40 Tdp1-/-;hTDP1 cells + 20 nM CPT, ATP luminescence, 48 h. Potency, µM (top dose mostly 46.2 µM), for the others: top-dose activity change, negative = growth inhibition, most hits filed as inhibitors; note: % is set by controls: 0 for no effect and ±100 for the full control effect; nearly all actives have a fitted effect of over 55% in size
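Chicken DT40 Tdp1-/- cells stably complemented with human TDP1 were seeded at 400 cells/well in medium containing 20 nM camptothecin, exposed to pin-transferred compounds, and grown at 37 °C for at least 48 hr. Viability was read as ATP luminescence.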
HepG2 viability: kills HepG2 cells in TGF-b inhibitor counter-screen; 410,000 tested, 0.76% active; HepG2 CAGA-GFP viability, ATP luminescence, 18 h; Potency, µM (titrated, usually from 46.1 µM), for inactives: top-dose activity change, negative = cytotoxicity, most hits filed as cytotoxic
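HepG2 CAGA-GFP cells (1000/well, DMEM with 1% FBS) received compound, then TGF-beta at 500 pg/mL final, and were incubated 18 hours at 37 degrees C. Viability was read by CellTiter-Glo luminescence. Media-only wells were set as complete cell-killing and DMSO as no toxicity.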
TGFb inhibitor: inhibitors of TGF-b signaling; AID 588855; HepG2 CAGA-GFP TGF-b/SMAD3 reporter, GFP fluorescence, 18 h; TGF-beta stimulated, 500 pg/mL final; Potency, µM (titrated, usually from 46.1 µM), inactives show top-dose activity, negative = inhibition, actives largely listed as inhibitors; 410,000 tested, 1.2% active; note: % is set by controls: 0 for no effect and ±100 for the full control effect; nearly all actives have a fitted effect of over 65% in size
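Using HEPG2 CAGA-GFP reporter cells at 1000 cells/well, we pinned test compounds, stimulated with recombinant TGF-beta (500 pg/mL final) and measured total well GFP after 18 h.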
ATXN2 expr inh: reduces ATXN2 reporter expression in HEK-293 cells; 360,000 tested, 0.72% active; Potency, µM (titrated, usually from 57 µM), for the others: at the top dose activity change, negative = inhibition, hits mostly inhibitors; HEK-293 ATXN2-luciferase reporter, luminescence, 24 h; note: % is set by controls: 0 for no effect and ±100 for the full control effect; nearly all actives have a fitted effect of over 55% in size
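qHTS (up to 57 uM final) was run with 24 h compound exposure of reporter cells at 37 °C. Each well was multiplexed: SteadyGlo luminescence measured ATXN2-luciferase expression after a fluorogenic Gly-Phe-AFC viability readout (25 uM final).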
S2 tox: cell viability loss in ATXN counter-screen | 400,000 tested, 0.49% active | AID 651635 | S2 cells (HEK-293 line with an ATXN2-luciferase reporter) viability, CellTiter-Fluor protease fluorescence, 24 h | Potency, µM (highest dose often 56.7 µM), actives largely listed as cytotoxic; note: nearly all actives have a fitted effect of over 40% in size
Numbers without * were called inactive; i = inactive; u = inconclusive; x = no result given; [ ] = dose if it differs, or a comment. Calls come from the whole dose curve; as a rule, active = well fitted curve in the direction sought with a large enough effect; inconclusive = small, poorly fitted or top-dose-only effect, or another doubt; inactive = no such curve, though single readings can be large; an effect the other way counts as inactive or inconclusive. Potency is the fitted concentration of half-maximal effect.

SMILES	TDP1 cell noCPT	TDP1 cell CPT	HepG2 viability	TGFb inhibitor	ATXN2 expr inh	S2 tox
CCOC(=O)C1(CCOc2ccccc2)CCN(Cc2ccc(OC)c(COC)c2)CC1	18µM*	18µM*	-34%	u	-23%	i
Cc1ccc(S(=O)(=O)Nc2cccc(-c3ccc4nnc(C)n4n3)c2)s1	u	-28%	-27%	-2%	35%	i
CCN(CC(=O)Nc1ccc(NC(C)=O)cc1)C(=O)c1cccc(S(=O)(=O)N2CCCC2)c1	-1%	4%	8%	-6%	-2%	i
CC(=O)c1cccc(NC(=O)c2sc3nc4c(cc3c2N)CCCC4)c1	u	u	1%	-18%	1%	u
CC(NC(=O)c1ccccc1)C(=O)NC1=NCCS1 (centres undefined)	0%	-1%	1%	-22%	4%	i
Cc1ccc(NC(=O)C2(C)CCN2C(=O)CC(c2ccccc2)c2ccccc2)cc1 (centres undefined)	u	u	-6%	u	-29%	i
CCOc1ccccc1N(C)C(=O)Cn1cnc2onc(-c3ccc(F)cc3)c2c1=O	21µM*	u	-49%	11%	-5%	i
O=C(Cc1ccccc1)Nc1sc2c(c1C(=O)Nc1ccc(Br)cc1)CCCC2	21µM*	12µM*	-16%	4%	x	x
Cc1cccc(NC(=O)CSCC(=O)N(C)Cc2c(F)cccc2Cl)c1	13µM*	u	-34%	-7%	-3%	i
O=S(=O)(c1ccc2c(c1)CCC2)N1CCN(c2nc(-c3ccccc3)nc3ccccc23)CC1	-13%	-8%	6%	-7%	x	x
CCOc1ccc2nc3cc(N=Nc4ccc(N)nc4N)ccc3c(N)c2c1	2.6µM*	5.8µM*	14µM*	u	u	x
O=C(CSc1nccn1-c1cccc(Cl)c1)Nc1cccc(C(F)(F)F)c1	u	u	-32%	u	x	x
COc1ccc(Br)cc1/C=C/C(=O)c1ccc(NC(C)=O)cc1	4.1µM*	5.8µM*	16µM*	u	22µM*	u
O=S(=O)(NCC(c1cccs1)S(=O)(=O)c1ccccc1)c1ccccc1 (centres undefined)	1.8µM*	1.2µM*	10µM*	7.1µM*	x	x
O=C(N/N=C/c1cccc(NC(=O)c2ccc(Cl)cc2)c1)c1ccc(O)cc1	15µM*	u	-32%	u	x	i
Cc1ccc(CSC2=NCCN2S(=O)(=O)c2ccc(C)cc2)cc1	u	23µM*	-11%	-9%	x	i
Cc1cc(C)cc(C(=O)NC(CC(N)=O)c2ccc(NC3CCCCCC3)c([N+](=O)[O-])c2)c1 (centres undefined)	u	u	-15%	-5%	3%	i
CN(C)C(=O)c1ccc(OCC(F)(F)F)nc1	-1%	6%	-2%	-5%	1%	i
O=S(=O)(c1ccc2c(c1)CCN2)N1CCCCCC1	-11%	-7%	-17%	0%	x	x
O=C(Nc1nc(-c2ccccn2)cs1)c1ncc(Cl)c(Cl)c1Cl	3.3µM*	-105%	-21%	u	-26%	i
C/C(=N\NC(=O)c1ccc([N+](=O)[O-])c(C)c1)c1ccccc1Cl	21µM*	u	-24%	0%	12%	i
O=C(CSc1nnc2ccc(-c3ccccn3)nn12)Nc1ccccc1F	6%	-26%	0%	-12%	6%	i
O=C(N[C@@H]1c2ccccc2C2(CCN(C(=O)c3ccc4c(c3)OCCO4)CC2)[C@H]1O)c1cccnc1	-4%	u	x	x	x	i
CCC(=O)Nc1sc2c(c1C(=O)Nc1ccccc1C)CCC(C)C2 (centres undefined)	u	u	-4%	6%	1%	i
CC(=O)c1cccc(NC(=O)CCc2c(C)nc3c(-c4ccc(F)cc4)c(C)nn3c2C)c1	u	2.6µM*	-3%	-2%	2%	i
SMILES	TDP1 cell noCPT	TDP1 cell CPT	HepG2 viability	TGFb inhibitor	ATXN2 expr inh	S2 tox
COc1cccc(N2CCN(C(=O)c3ccc(CS(=O)Cc4ccccc4Cl)o3)CC2)c1 (centres undefined)	u	u	-13%	-10%	-17%	i
Cc1ccc(C)c(N(CC(=O)NC2CCCC2)C(=O)c2oc(C(C)(C)C)cc2C)c1	9.2µM*	8.2µM*	22µM*	u	u	u
CSc1c(CC(=O)Nc2ccccc2)n(C)c2ccccc12	u	15µM*	0%	-1%	x	i
CC(C)CC(COCc1cccc(C(F)(F)F)c1)N1CCN(C(=O)c2cccc(C(F)(F)F)c2)CCC1=O (centres undefined)	23µM*	16µM*	-16%	u	u	x
CC(CCc1ccccc1)NC(=O)CCNS(=O)(=O)c1ccccc1 (centres undefined)	-10%	2%	-5%	-1%	4%	i
COc1ccc(CCC(C)NCc2cccc(Br)c2)cc1 (centres undefined)	u	u	-46%	-18%	x	i
CCN(CC(=O)Nc1cc(OC)ccc1OC)Cc1nc2ccccc2c(=O)[nH]1	11%	1%	-1%	13%	4%	i
COc1ccc(C(=O)NC(=S)Nc2ccc(CN3CCOCC3)cc2)cc1Cl	16µM*	18µM*	-61%	-24%	x	u
O=C(c1ccc2c(=O)n3c(nc2c1)CCCCC3)N1CCN(c2ccc(F)cc2)CC1	u	-22%	-2%	-7%	-5%	i

Compound activity deposited in PubChem by National Center for Advancing Translational Sciences (NCATS).
